Our source for the fluorescence slope change and inhibition values is PubChem BioAssay.

Results filed as inconclusive are left out. Activity calls are given as the source filed them. Rule as the data show it: active = fluorescence slope change above about 50%; inconclusive = mostly about 31% to 49%; inactive = weaker than that.

The first assay deals with ATP-dependent translocase ABCB1 (Homo sapiens) (UniProt P08183). Description: P-glycoprotein substrate transport blockade – cell-based (AID 377). To be noted: MDR1-expressing cells, fluorescent substrate accumulation slope; stronger effect = higher value; concentration not given here.
ATP-dependent translocase ABCB1 (Homo sapiens), sequence (P08183 whole entry, looked up): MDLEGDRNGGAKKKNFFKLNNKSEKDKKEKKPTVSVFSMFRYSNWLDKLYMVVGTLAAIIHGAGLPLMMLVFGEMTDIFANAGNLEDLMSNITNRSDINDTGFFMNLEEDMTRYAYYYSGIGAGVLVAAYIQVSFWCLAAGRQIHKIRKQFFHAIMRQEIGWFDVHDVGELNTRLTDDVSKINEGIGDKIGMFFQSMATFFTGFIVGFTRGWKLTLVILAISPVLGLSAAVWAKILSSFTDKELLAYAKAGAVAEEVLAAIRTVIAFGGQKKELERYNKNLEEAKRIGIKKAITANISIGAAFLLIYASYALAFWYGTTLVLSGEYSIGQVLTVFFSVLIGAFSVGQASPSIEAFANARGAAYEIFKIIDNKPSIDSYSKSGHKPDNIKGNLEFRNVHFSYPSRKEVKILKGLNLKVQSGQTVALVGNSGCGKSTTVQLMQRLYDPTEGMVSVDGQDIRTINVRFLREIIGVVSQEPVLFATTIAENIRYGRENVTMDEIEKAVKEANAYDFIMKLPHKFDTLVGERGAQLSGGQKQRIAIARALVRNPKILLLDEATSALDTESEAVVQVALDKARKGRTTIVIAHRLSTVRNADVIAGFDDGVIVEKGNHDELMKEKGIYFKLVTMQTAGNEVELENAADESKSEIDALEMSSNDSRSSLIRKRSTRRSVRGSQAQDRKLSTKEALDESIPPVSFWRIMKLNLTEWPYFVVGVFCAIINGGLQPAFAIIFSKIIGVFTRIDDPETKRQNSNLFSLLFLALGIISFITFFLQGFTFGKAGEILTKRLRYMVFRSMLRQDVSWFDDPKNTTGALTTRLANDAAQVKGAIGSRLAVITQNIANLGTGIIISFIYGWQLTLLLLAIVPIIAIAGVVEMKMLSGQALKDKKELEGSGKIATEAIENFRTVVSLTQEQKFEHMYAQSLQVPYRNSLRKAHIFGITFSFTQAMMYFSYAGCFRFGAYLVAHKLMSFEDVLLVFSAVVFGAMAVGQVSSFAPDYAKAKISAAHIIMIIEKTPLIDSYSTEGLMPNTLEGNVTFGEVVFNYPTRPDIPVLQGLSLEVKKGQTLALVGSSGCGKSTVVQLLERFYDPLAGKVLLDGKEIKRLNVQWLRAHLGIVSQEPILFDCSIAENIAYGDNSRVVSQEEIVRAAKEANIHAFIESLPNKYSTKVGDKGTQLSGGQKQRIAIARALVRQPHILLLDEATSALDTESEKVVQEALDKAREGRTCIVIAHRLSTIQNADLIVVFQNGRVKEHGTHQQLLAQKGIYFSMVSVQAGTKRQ
On to `CN1CCN(CCCN2c3ccccc3Sc3ccc(Cl)cc32)CC1`, for which the fluorescence slope change was 65.3% (active).

As to `CC(C(=O)O)c1ccc(C(=O)c2cccs2)cc1` (configuration not stated), the fluorescence slope change was 12.2% (inactive).

Regarding `Nc1c(Br)cc(Br)cc1CNC1CCC(O)CC1` (configuration not stated), the fluorescence slope change is 57.2% (active).

Turning to `COc1cnc(NS(=O)(=O)c2ccc(N)cc2)nc1`, the fluorescence slope change was 9.5% (inactive).

Regarding `CC(C)(Oc1ccc(CCNC(=O)c2ccc(Cl)cc2)cc1)C(=O)O`, the fluorescence slope change is 88.6% (active).

As to `CO[C@]12C[C@@H](COC(=O)c3cncc(Br)c3)CN(C)[C@@H]1Cc1cn(C)c3cccc2c13`, the fluorescence slope change is 159% (active).

In the case of `CN1Cc2c(N)cccc2C(c2ccccc2)C1` (configuration not stated), the fluorescence slope change was 80.5% (active).

As for `CC(Cc1cccc(C(F)(F)F)c1)NCCOC(=O)c1ccccc1` (configuration not stated), the fluorescence slope change is 69.3% (active).

As to `CCN(CC)CCNC(=O)c1cc(Br)c(N)cc1OC`, the fluorescence slope change is 8.5% (inactive).

Regarding `COc1ccc(CN(CCN(C)C)c2ccccn2)cc1`, the fluorescence slope change is 102% (active).

As for `CCN(CC)C(=O)N1CCN(C)CC1`, the fluorescence slope change is 25.5% (inactive).

Regarding `Cc1ncc([N+](=O)[O-])n1CCO`, the fluorescence slope change was 22.4% (inactive).

Turning to `CCCCOc1ccc(OCCCN2CCOCC2)cc1`, the fluorescence slope change is 29.5% (inactive).

As for `O=C(O)CCC(=O)Nc1ccc(S(=O)(=O)Nc2nccs2)cc1`, the fluorescence slope change is 2.1% (inactive).

For the molecule `Cc1ccccc1N1C(=O)c2cc(S(N)(=O)=O)c(Cl)cc2NC1C` (configuration not stated), the fluorescence slope change is 79.4% (active).

As to `Cc1ccc(C(=O)c2ccc(CC(=O)O)n2C)cc1`, the fluorescence slope change was 69.6% (active).

For the molecule `Cc1ccccc1OCC(O)CO` (configuration not stated), the fluorescence slope change is 59.3% (active).

On to `O=C(Cn1ccnc1[N+](=O)[O-])NCCO`, for which the fluorescence slope change was 10% (inactive).

Take `CC1(C)OC(=O)NC1=O`: the fluorescence slope change was 19.4% (inactive).

In the case of `COc1ccc(NS(=O)(=O)c2ccc(N)cc2)nn1`, the fluorescence slope change is -40.8% (inactive).

For `C=CCc1ccccc1OCC(O)CNC(C)C` (configuration not stated), the fluorescence slope change was 80.3% (active).

In the case of `Cc1cc(C(C)(C)C)c(O)c(C)c1CC1=NCCN1`, the fluorescence slope change was 75.3% (active).

As to `CCn1cc(C(=O)O)c(=O)c2cnc(N3CCCC3)nc21`, the fluorescence slope change was 55.2% (active).

Regarding `CCOC(=O)[C@H](CCc1ccccc1)N[C@@H](C)C(=O)N1CCC[C@H]1C(=O)O`, the fluorescence slope change is 54.7% (active).

With `Cc1c(NC(=O)c2cccnc2)c(=O)n(-c2ccccc2)n1C`, the fluorescence slope change is 25.2% (inactive).

Consider `NS(=O)(=O)c1cc(C(=O)O)c(NCc2ccco2)cc1Cl`, for which the fluorescence slope change was 19.9% (inactive).

Regarding `CCCC(C(=O)OCCN(CC)CC)(c1ccccc1)c1ccccc1`, the fluorescence slope change was 180% (active).

Take `O=C(O)c1ccccc1Nc1cccc(C(F)(F)F)c1`: the fluorescence slope change is 92.3% (active).

`C[C@](N)(Cc1ccc(O)c(O)c1)C(=O)O`: the fluorescence slope change was 52.1% (active).

With `Cc1cc(N)c2ccccc2[n+]1CCCCCCCCCC[n+]1c(C)cc(N)c2ccccc21`, the fluorescence slope change was 97.9% (active).

In the case of `NS(=O)(=O)c1cc2c(cc1Cl)NC(C(Cl)Cl)NS2(=O)=O` (configuration not stated), the fluorescence slope change is 24.8% (inactive).

On to `Cc1ccnc(NS(=O)(=O)c2ccc(N)cc2)n1`, for which the fluorescence slope change was 18.7% (inactive).

For `Nc1ccc(S(=O)(=O)NC(=O)c2ccccc2)cc1`, the fluorescence slope change was 30% (inactive).

Turning to `Cc1c(N(C)CS(=O)(=O)O)c(=O)n(-c2ccccc2)n1C`, the fluorescence slope change is 12.6% (inactive).

Take `CCCOc1ccccc1-c1nc2n[nH]nc2c(=O)[nH]1`: the fluorescence slope change was 11.9% (inactive).

On to `CC(=O)NO`, for which the fluorescence slope change is 25.2% (inactive).

Test system in another assay: not listed separately
Nature of the assay: blockers of polyQ-driven CASP3 activation – cell-based (AID 1583). To be noted: polyglutamine-induced caspase-3 activation, cell assay; stronger effect = higher value;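 tested at 10 µM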.
What is called inhibition is the relative decrease from the control value, in per cent. Take `CN1CCN(CCCN2c3ccccc3Sc3ccc(Cl)cc32)CC1`: the inhibition stood at 88.9%.

`CC(C(=O)O)c1ccc(C(=O)c2cccs2)cc1` (configuration not stated): the inhibition amounted to 7.38%.

For `Nc1c(Br)cc(Br)cc1CNC1CCC(O)CC1` (configuration not stated), the inhibition is -21.8%.

With `COc1cnc(NS(=O)(=O)c2ccc(N)cc2)nc1`, the inhibition is 4.47%.

Turning to `CC(C)(Oc1ccc(CCNC(=O)c2ccc(Cl)cc2)cc1)C(=O)O`, the inhibition is -1.59%.

As for `CO[C@]12C[C@@H](COC(=O)c3cncc(Br)c3)CN(C)[C@@H]1Cc1cn(C)c3cccc2c13`, the inhibition is 2.79%.

For the molecule `CN1Cc2c(N)cccc2C(c2ccccc2)C1` (configuration not stated), the inhibition stood at 63.6%.

Turning to `CC(Cc1cccc(C(F)(F)F)c1)NCCOC(=O)c1ccccc1` (configuration not stated), the inhibition was 15%.

As for `CCN(CC)CCNC(=O)c1cc(Br)c(N)cc1OC`, the inhibition stood at 15.4%.

Turning to `COc1ccc(CN(CCN(C)C)c2ccccn2)cc1`, the inhibition was 17.1%.

For the molecule `CCN(CC)C(=O)N1CCN(C)CC1`, the inhibition stood at 14.8%.

For `Cc1ncc([N+](=O)[O-])n1CCO`, the inhibition was -3.1%.

As to `CCCCOc1ccc(OCCCN2CCOCC2)cc1`, the inhibition turned out to be 9.28%.

Turning to `O=C(O)CCC(=O)Nc1ccc(S(=O)(=O)Nc2nccs2)cc1`, the inhibition is -5.43%.

With `Cc1ccccc1N1C(=O)c2cc(S(N)(=O)=O)c(Cl)cc2NC1C` (configuration not stated), the inhibition came to 19.1%.

Take `Cc1ccc(C(=O)c2ccc(CC(=O)O)n2C)cc1`: the inhibition was found to be 3.78%.

Regarding `Cc1ccccc1OCC(O)CO` (configuration not stated), the inhibition was 20.6%.

With `O=C(Cn1ccnc1[N+](=O)[O-])NCCO`, the inhibition was -0.7%.

On to `CC1(C)OC(=O)NC1=O`, for which the inhibition is -3.41%.

On to `COc1ccc(NS(=O)(=O)c2ccc(N)cc2)nn1`, for which the inhibition was found to be 24%.

As for `C=CCc1ccccc1OCC(O)CNC(C)C` (configuration not stated), the inhibition stood at 3.86%.

Turning to `Cc1cc(C(C)(C)C)c(O)c(C)c1CC1=NCCN1`, the inhibition was -9.11%.

`CCn1cc(C(=O)O)c(=O)c2cnc(N3CCCC3)nc21`: the inhibition was -13.1%.

For `CCOC(=O)[C@H](CCc1ccccc1)N[C@@H](C)C(=O)N1CCC[C@H]1C(=O)O`, the inhibition was found to be 21.1%.

With `Cc1c(NC(=O)c2cccnc2)c(=O)n(-c2ccccc2)n1C`, the inhibition was determined as 13.7%.

`NS(=O)(=O)c1cc(C(=O)O)c(NCc2ccco2)cc1Cl`: the inhibition was 10.9%.

`CCCC(C(=O)OCCN(CC)CC)(c1ccccc1)c1ccccc1`: the inhibition was -4.65%.

For `O=C(O)c1ccccc1Nc1cccc(C(F)(F)F)c1`, the inhibition was -0.73%.

With `C[C@](N)(Cc1ccc(O)c(O)c1)C(=O)O`, the inhibition stood at 10.4%.

On to `Cc1cc(N)c2ccccc2[n+]1CCCCCCCCCC[n+]1c(C)cc(N)c2ccccc21`, for which the inhibition is -13.3%.

Take `NS(=O)(=O)c1cc2c(cc1Cl)NC(C(Cl)Cl)NS2(=O)=O` (configuration not stated): the inhibition came out at 12.2%.

Regarding `Cc1ccnc(NS(=O)(=O)c2ccc(N)cc2)n1`, the inhibition amounted to 3.68%.

For the molecule `Nc1ccc(S(=O)(=O)NC(=O)c2ccccc2)cc1`, the inhibition was found to be 20.3%.

For `Cc1c(N(C)CS(=O)(=O)O)c(=O)n(-c2ccccc2)n1C`, the inhibition is -33.9%.

Consider `CCCOc1ccccc1-c1nc2n[nH]nc2c(=O)[nH]1`, for which the inhibition was -7.12%.

Consider `CC(=O)NO`, for which the inhibition was found to be 31.8%.
